The results in this text go back to PubChem BioAssay (NCI).

About 83,000 compounds went through this panel and 20% of them were active in at least one assay; those are over-represented in the sample as a whole.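 A percent growth of 40 corresponds to 60% growth inhibition; 0 means no net growth; -100 means all cells died. Active threshold: below 10.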 Unmarked numbers belong to inactive results. Active and inactive are the calls of the source.

The experiment relates to OVCAR-5 ovarian. Description: NCI-60 one-dose screen, 48 h (100 = growth as untreated, 0 = no growth, -100 = all killed). To be noted: 10 µM unless noted. How it is done: Growth inhibition of the OVCAR-5 human tumor cell line is measured as a screen for anti-cancer activity. Cells are grown in 96 well plates and exposed to the test compound for 48 hours. Compounds are tested at a single concentration, which is 10^-5 M for most compounds. The reported endpoint is percent growth (GI% or GIPRCNT), where numbers from 0 - 100% represent growth inhibition, and numbers from -100% - 0 represent cell death. For example, a value of 40 represents 60% growth inhibition. A value of 0 means no net growth occurred over the course of the experiment. A value of -40 indicates 40% of cells at the beginning of the experiment died by the end of the experiment. A value of -100 means all cells are dead at the end of the experiment.
NCI-60 Human Tumor Cell Lines Screen was performed using the standard one-dose NCI protocol, which is described in more detail at https://dtp.cancer.gov/discovery_development/nci-60/default.htm.
Compounds with GIPRCNT values below 10 were considered active. Activity score was based on GIPRCNT using the following formula: […]
Score is 0 for GIPRCNT values of 100 or above, 50 for GIPRCNT values of 0, and 100 for GIPRCNT values of -100.
Turning to `COc1ccc(OC)c(/C=N/Nc2ncnc3c2c(C)nn3C)c1`, the growth is 93.2%. In the case of `CC1OC(n2c3ccccc3c3c4c(c5c6ccccc6[nH]c5c32)C(=O)N(CCN2CCCC2)C4=O)CC(O)C1O` (stereo not given), the growth was 78.1%.

As for `NNc1nc(-c2cccnc2)nc2c1sc(=S)n2-c1ccccc1`, the growth was 102%. As to `O=C1Nc2ccccc2/C1=C/c1nc2ccccc2c(=O)[nH]1`, the growth was 125%.

For the compound `O=C1NC2(Nc3ccccc31)C(=O)Nc1c(Cl)cc(Cl)cc12` (stereo not given), the growth is 115%. Next, `CC1=NC2=Nn3c(c4cnn(-c5ccccc5)c4n/c3=N\N)NN2C(c2ccccc2)=C1`: 90%; `CCCCNC(=O)Oc1ccc(/C(=C(/C)Cc2ccc(OC)cc2)c2ccc(OCCN(CC)CC)cc2)cc1`: 82%. Next, `O=CN1N=C(c2cccc(Nc3ccnc4cc(Cl)ccc34)c2)CC1c1ccccc1` (stereo not given): 36.3%; `CCCCCC(/C=N\NC(=S)N/N=C/C(=C/c1ccccc1)CCCCC)=C\c1ccccc1`: 105%. As for `COc1ccc(C(=O)Nc2cccc(-c3cc(=O)c4c(OC)c(OC)c(OC)cc4o3)c2)cc1`, the growth was 95.6%. For `CCNCCNc1cc(C2CCCCC2)c(C#N)c2nc3ccccc3n12`, the growth is 18.2%. With `C=C1C(=O)O[C@H]2[C@H]1CC/C(COC(=O)/C=C\C(=O)NCc1ccc(Cn3c(=O)sn(CCI)c3=O)cc1)=C\CC[C@@]1(C)O[C@@H]21` the figure was 77.7%; with `CC(=O)N1N=C(c2ccc(Nc3nc(Nc4ccccc4)nc(Nc4ccccc4)n3)cc2)CC1c1ccccc1` (stereo not given), 91.9%; with `Nc1nc2ccccc2c2c1S(=O)(=O)c1ccc(Cl)cc1C2=O`, 13.9%.

Turning to `CCOC(=O)c1c(NC(=O)c2ccc(Cl)cc2)sc2c(CN(C)C)c(O)ccc12`, the growth was 95.2%. For the compound `COc1cc2c(cc1OCCCN1CCN(CCCOc3cc4c(cc3OC)C(=O)N3CC(F)(F)C[C@H]3C=N4)CC1)N=C[C@@H]1CC(F)(F)CN1C2=O`, the growth is 41.2%. With `Cn1ccnc1C(=O)/C=C/c1ccc(CC(=O)Nc2cc(C(F)(F)F)cc(C(F)(F)F)c2)cc1` the figure was 83.8%; with `COc1ccc(/C=N\Nc2nc(SCCC(C)C)nc(-c3ccc(OC)cc3)c2C#N)cc1`, 63.3%; with `N#C/C(=C\c1c(-c2ccccc2)[nH]c2ccccc12)C(N)=O`, 107%. With `CC(=O)O[C@@H]1C[C@]2(C(C)C)O[C@@]1(C)[C@@H]1CCC(C)=C1[C@@H]2OC(=O)/C=C/c1ccccc1` the figure was 98.1%; with `C=C1C(=O)O[C@H]2[C@H]1CC/C(COC(=O)NCc1ccc(Cn3c(=O)sn(CCCCC)c3=O)cc1)=C\CC[C@@]1(C)O[C@@H]21`, 72.5%; with `Nc1[nH]n2cc(-c3ccccc3)nc2c1N=Nc1ccc(S(N)(=O)=O)cc1`, 65.4%.

On to `Oc1c(Br)cc(Br)c2ccc(Cn3cc(-c4ccc(C(F)(F)F)cc4)nn3)nc12`, for which the growth is 89%. With `CCCCCCC12CCC(=O)N1CCc1cncn12` (stereo not given), the growth is 98.7%. With `Clc1cccc(Nc2ncnc3ccc(-c4cnc5[nH]ccc5c4)cc23)c1` the figure was 78.7%. Next, `CCC(C)(C)C(=O)O[C@H]1C[C@@H](C)C=C2C=C[C@H](C)[C@H](CC[C@@H]3CC(SCCN)CC(=O)O3)[C@H]21` (stereo not given in full): 99.1%; `COc1c(B(O)O)cccc1-c1cc(C)c2c(ccc3[nH]ncc32)n1`: 72.1%; `O=C(Nc1nc2cc(C(=O)N3CCN(C(c4ccccc4)c4ccccc4)CC3)ccc2o1)c1ccc(NC2CCCCC2)c([N+](=O)[O-])c1`: 72.5%. For `O=C(CSc1nnc(-c2cnccn2)n1-c1ccccc1)c1ccc(Cl)cc1`, the growth was 96.9%. Regarding `O=C(NNC(=O)c1ccc(NC(=O)c2ccccn2)cc1)Nc1ccc([N+](=O)[O-])cc1`, the growth is 92.4%.

Turning to `O=C1Nc2ccccc2/C1=C/c1cccn1CCCCn1c2ccccc2c(=O)c2ccccc21`, the growth is 77.9%. As to `NC(=O)C(=O)c1ccccc1NC=O`, the growth was 102%.

Consider `COc1ccc2c(c1)N(CCO)C1=C(C(=O)OC1)C2c1cccc(F)c1` (stereo not given), for which the growth is 44.6%. Next, `COc1ccc(-c2nc3c(ncc4ccc(=O)[nH]c43)s2)cc1`: 90%; `CCOCCNC1=C(Cl)C(=O)c2ccccc2C1=O`: 120%. With `COc1cc2c(c(OC)c1OC)CCC(c1cccc(C(=O)Nc3ccc(C#N)cc3)c1)O2` (stereo not given) the figure was 79.3%. With `C=C1C(=O)O[C@H]2[C@H]1CC/C(COC(=O)C(=O)c1cn(C)c3ccc(Cl)cc13)=C\CC[C@@]1(C)O[C@@H]21` the figure was -47.6% (active); with `Cc1cc(=O)n(C(=O)Nc2ccccc2Cl)c2cc(O)ccc12`, 102%; with `CCCCNC(=O)Oc1ccc(/C(=C(/C)Cc2ccc(OC)cc2)c2ccc(OCCN3CCCC3)cc2)cc1`, 86%. As for `NC(N)=NCCCCCNc1noc(Cc2c[nH]c3cc(Br)ccc23)n1`, the growth is 85.4%.
